This passage reports Tm shift results from PubChem BioAssay AID382 (SGCOxCompounds, 2006).

Calls of active or inactive are those of the source. How the calls were made is not given here.

The target in one test is Dual specificity protein kinase CLK1 (Homo sapiens) (UniProt P49759). In words: ligand-induced CLK1 melting temperature shift – biophysical, recombinant human kinase, DSF (AID 382). To be noted: Recombinant CLK1, thermal shift (DSF), at 10 µM, protein 2 µM, buffer 10 mM HEPES, NaCl 150 mM, stronger effect = higher value.
Sequence of Dual specificity protein kinase CLK1 (Homo sapiens) (P49759 whole entry, looked up): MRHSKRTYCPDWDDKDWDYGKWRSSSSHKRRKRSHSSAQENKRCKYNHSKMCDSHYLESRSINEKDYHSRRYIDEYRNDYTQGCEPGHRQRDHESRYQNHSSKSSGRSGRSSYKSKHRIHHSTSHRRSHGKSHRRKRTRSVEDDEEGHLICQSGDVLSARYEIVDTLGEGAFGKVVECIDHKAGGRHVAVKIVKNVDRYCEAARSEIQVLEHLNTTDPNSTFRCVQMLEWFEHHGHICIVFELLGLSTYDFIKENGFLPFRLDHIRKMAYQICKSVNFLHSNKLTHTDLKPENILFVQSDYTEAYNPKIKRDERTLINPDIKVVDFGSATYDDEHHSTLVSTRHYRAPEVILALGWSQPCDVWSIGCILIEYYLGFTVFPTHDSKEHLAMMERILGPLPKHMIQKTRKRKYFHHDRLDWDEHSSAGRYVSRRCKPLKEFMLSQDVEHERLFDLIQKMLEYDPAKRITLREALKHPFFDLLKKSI
With `O=c1cc(-c2ccc(O)cc2)oc2cc(O)cc(O)c12`, the Tm shift is 5.94 Celsius (active).

With `O=c1c(O)c(-c2cc(O)c(O)c(O)c2)oc2cc(O)cc(O)c12`, the Tm shift is 6.89 Celsius (active).

Consider `Cc1c(O)cc(O)c2c1OC(c1ccc(O)c(O)c1)C(=O)C2=O` (configuration not stated), for which the Tm shift was 4.98 Celsius (active).

Regarding `O=c1c(O)c(-c2ccc(O)c(O)c2)oc2cc(O)ccc12`, the Tm shift was 7.11 Celsius (active).

On to `O=c1cc(-c2ccc(O)c(O)c2)oc2cc(O)cc(O)c12`, for which the Tm shift was 5.77 Celsius (active).

The test is the same for the next values; noted with them: Recombinant CLK1, thermal shift (DSF), at 10 µM, protein 2 µM, buffer 10 mM HEPES, pH 7.5, NaCl 150 mM, with 50 µM L-Arg/L-Glu (1:1), stronger effect = higher value.
As for `CCC(CO)Nc1ccc2ncc(-c3cccc(OC(F)(F)F)c3)n2n1` (configuration not stated), the Tm shift was 5.3 Celsius (active).

As to `CC(C)[C@@H](CO)Nc1ccc2ncc(-c3cccc(OC(F)(F)F)c3)n2n1`, the Tm shift is 4.6 Celsius (active).

On to `O=c1[nH]c(O)c2c1c1c3ccccc3nc1n1cncc21`, for which the Tm shift is 4.5 Celsius (active).

Turning to `CC(C)[C@@H](CO)Nc1ccc2ncc(-c3cccc(C(F)(F)F)c3)n2n1`, the Tm shift was 5.1 Celsius (active).

On to `Nc1ccc(-c2cnc3ccc(NC4CCOCC4)nn23)cc1`, for which the Tm shift was 4.8 Celsius (active).

Take `CC(C)[C@@H](CO)Nc1ccc2ncc(-c3cccc(Cl)c3)n2n1`: the Tm shift is 3.9 Celsius (active).

Take `CC(=O)c1cccc(-c2cnc3ccc(NC4CCOCC4)nn23)c1`: the Tm shift was 5.2 Celsius (active).

Consider `COc1cccc(-c2cnn3ccc(Nc4cccc(Cl)c4)nc23)c1`, for which the Tm shift was 6 Celsius (active).

Regarding `NC1=N/C(=C2\CCNC(=O)c3[nH]ccc32)C(=O)N1`, the Tm shift was 6 Celsius (active).

As to `Oc1cccc(-c2cnc3ccc(NC4CCOCC4)nn23)c1`, the Tm shift is 5.1 Celsius (active).

For `OCC(O)CCO/N=C1/C(c2c(O)[nH]c3ccccc23)=Nc2ccccc21` (configuration not stated), the Tm shift is 7.7 Celsius (active).

As for `CC(=O)c1cccc(-c2cnc3ccc(N[C@H](CO)C(C)C)nn23)c1`, the Tm shift was 6.7 Celsius (active).

`CNC(=O)c1cc(Oc2ccc(NC(=O)Nc3ccc(C)c(C(F)(F)F)c3)cc2)ccn1`: the Tm shift was 4.9 Celsius (active).

In the case of `O=C1NC(=O)C(c2cn(CCCn3ccnc3)c3ccccc23)=C1Nc1ccccc1`, the Tm shift was 5.8 Celsius (active).

For the compound `CC(=O)Nc1cccc(-c2cnc3ccc(N[C@H](CO)C(C)C)nn23)c1`, the Tm shift is 7.4 Celsius (active).

In the case of `COCCNc1ccc2ncc(-c3cccc(C(N)=O)c3)n2n1`, the Tm shift is 3.9 Celsius (active).

In the case of `CC(C)[C@@H](CO)Nc1ccc2ncc(-c3cccc(F)c3)n2n1`, the Tm shift was 3.9 Celsius (active).

With `CCC(CO)Nc1ccc2ncc(-c3cccc(CO)c3)n2n1` (configuration not stated), the Tm shift was 5.3 Celsius (active).

On to `COC(=O)c1ccc(-c2cnc3ccc(NC4CCOCC4)nn23)cc1`, for which the Tm shift is 4.3 Celsius (active).

On to `COc1cncc(-c2cnc3ccc(NC4CCOCC4)nn23)c1`, for which the Tm shift was 3.2 Celsius (active).

`COCCNc1ccc2ncc(-c3cccc(C(C)=O)c3)n2n1`: the Tm shift was 5.1 Celsius (active).

Take `N#CCCc1ccc2c(c1)-c1[nH]c3ccc(-n4oo4)cc3c1CC(=O)N2`: the Tm shift was 3.1 Celsius (active).
